FLuc counter = firefly luciferase modulation, counter-screen for miR-21 project | Potency, µM (doses to about 57.5 µM), most hits filed as inhibitors | 6.9% of 360,000 active | purified FLuc, Km substrates, luminescence inhibition | AID 588342; further: nearly all actives have a fitted effect of over 55% in size
Target sequence (P08659 whole entry, looked up): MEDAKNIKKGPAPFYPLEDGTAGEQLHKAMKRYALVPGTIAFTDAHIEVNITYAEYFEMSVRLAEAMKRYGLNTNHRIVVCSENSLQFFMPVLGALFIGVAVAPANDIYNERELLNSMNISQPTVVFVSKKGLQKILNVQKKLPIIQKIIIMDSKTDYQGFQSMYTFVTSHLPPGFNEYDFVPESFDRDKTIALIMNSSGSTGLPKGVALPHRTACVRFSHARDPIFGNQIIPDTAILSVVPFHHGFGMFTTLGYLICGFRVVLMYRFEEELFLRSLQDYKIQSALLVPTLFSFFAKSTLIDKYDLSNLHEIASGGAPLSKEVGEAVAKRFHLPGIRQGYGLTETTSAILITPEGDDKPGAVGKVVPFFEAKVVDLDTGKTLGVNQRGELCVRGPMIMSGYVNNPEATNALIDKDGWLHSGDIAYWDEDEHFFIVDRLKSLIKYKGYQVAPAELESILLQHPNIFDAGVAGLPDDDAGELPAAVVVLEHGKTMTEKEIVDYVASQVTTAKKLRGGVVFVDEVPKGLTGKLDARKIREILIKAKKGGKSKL
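Biochemical qHTS of compounds, final roughly 60 µM downward over six points, against 10 nM purified firefly luciferase using Km concentrations of substrates (10 uM D-luciferin, 10 uM ATP) in Tris acetate pH 7.5 buffer; luminescence output.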
ELG1 genotox = genotoxicity induction in ELG1-luciferase HEK293T cells; 1.3% of 330,000 active; Potency, µM (titrated, usually from 46 µM), actives largely listed as activators; HEK293T ELG1-luciferase reporter, luminescence, 16 h; further: nearly all actives have a fitted effect of over 60% in size
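Quantitative HTS format in 1536-well plates. HEK293T ELG1-luciferase reporter cells receive test compound and are incubated 16 hr at 37 °C, 5% CO2; ONE-Glo added, 30 min room temperature, then luminescence read.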
NPC1 promoter act = NPC1 promoter activation | 2.4% of 320,000 active | Huh7 NPC1 promoter luciferase reporter, 24 h | Potency, µM (highest dose often 9.22 µM), hits mostly activators; further: nearly all actives have a fitted effect of over 60% in size
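Luminescence from an NPC1 promoter-driven luciferase reporter in stably transfected Huh7 cells was measured after 24 h compound treatment at 37 °C, followed by 10 min ambient incubation with luciferase detection reagent.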
Rab9 promoter act = Rab9 promoter activation; Huh7 Rab9 promoter-luciferase reporter, luminescence, 24 h; Potency, µM (titrated, usually from 9.22 µM), hits mostly activators; 2.8% of 320,000 active; further: nearly all actives have a fitted effect of over 60% in size
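Promoter activation is measured as luciferase luminescence in Huh7 cells stably transfected with a Rab9 promoter–luciferase construct, following 24 h compound exposure at 37 °C and 10 min reagent incubation at ambient temperature.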
p53 reactivator = restores transcriptional activity of mutant p53 | H1299 p53-A138V BP100-luciferase reporter, luminescence, 24 h | Potency, µM (top dose mostly 92.2 µM), hits mostly activators | 0.063% of 320,000 active | AID 504706; further: nearly all actives have a fitted effect of over 45% in size
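H1299 (p53-null), stable ts p53-A138V + BP100-Luc; 1000 cells/well, Opti-MEM/10% FBS; cpd 4 pt, 1:5; 24 h, 37 deg C, 5% CO2; detection reagent 10 min RT; luminescence.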
SMN2 splice up = SMN2 splice variant enhancement. HEK293 SMN2-luciferase splicing reporter, luminescence, 30-36 h. Potency, µM (titrated, usually from 46.1 µM), hits mostly activators. 2.8% of 210,000 active. AID 1458; further: nearly all actives have a fitted effect of over 55% in size
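HEK293 cells carry an SMN2 minigene-luciferase reporter in which exon 7 inclusion puts luciferase in frame. Cells were seeded at 2000 cells/well, attached for 10-12 hours, then exposed to compounds for 30-36 hours at 37C before ONE-Glo luminescence.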
A number is an active result; [ ] = another dose, or the depositor's remark. Only some compounds are listed: those with a hit (about 7.3% of all), similar ones and a draw of the others. The call rests on the fitted dose curve; in most records, active means well fitted curve in the direction sought with a large enough effect; inconclusive means small, poorly fitted or top-dose-only effect, or another doubt; inactive means no such curve, though single readings can be large; an effect the other way counts as inactive or inconclusive.

`CCc1ccc(C(=O)c2cn(CC(=O)Nc3ccc4c(c3)OCCO4)c3ccc(CC)cc3c2=O)cc1` gave FLuc counter inactive and SMN2 splice up inactive.
For Cc1cccc(-n2c(C)cc(C(=O)NC3CCCCC3)c2C)c1 the results were FLuc counter 21.3µM, ELG1 genotox inconclusive, NPC1 promoter act inconclusive, Rab9 promoter act 3.55µM, p53 reactivator inconclusive and SMN2 splice up inconclusive.
Screening Cc1cc(NS(=O)(=O)Cc2ccccc2)cc(C)c1OCC(=O)N1CCOCC1 returned FLuc counter inactive, ELG1 genotox inactive, NPC1 promoter act inactive, Rab9 promoter act inactive, p53 reactivator inactive and SMN2 splice up inactive.
Screening CC(C)(C)c1ccc(C(=O)CCCN2CCC(OC(c3ccccc3)c3ccccc3)CC2)cc1 returned NPC1 promoter act inactive and Rab9 promoter act inactive.
For Cc1ccccc1NC(=O)c1ccc2c(c1)N(C)CCS2 the results were FLuc counter 10.7µM, ELG1 genotox inconclusive, NPC1 promoter act inconclusive and Rab9 promoter act inconclusive.
Screening CNc1nc(SC)n(C)c(=O)c1N=O returned FLuc counter inactive, ELG1 genotox inactive, NPC1 promoter act inactive, Rab9 promoter act inactive and p53 reactivator inconclusive.
Screening O=C(/C=C/c1ccc(F)cc1)Nc1nc2ccccc2[nH]1 returned FLuc counter inconclusive, ELG1 genotox inconclusive, NPC1 promoter act 1.26µM, Rab9 promoter act 0.631µM, p53 reactivator inactive and SMN2 splice up 11.2µM.
Screening COc1ccc(Br)cc1CNC(=O)CCSCc1ccc(Cl)cc1 returned FLuc counter inactive.
`O=C(/C=C/c1ccc(Br)o1)Nc1nccs1` gave FLuc counter inconclusive, ELG1 genotox inconclusive, NPC1 promoter act 3.2µM, Rab9 promoter act 2.8µM, p53 reactivator inactive and SMN2 splice up 13µM.
C=CCc1ccc(OC(=O)c2ccccc2)c(OC)c1 was read as FLuc counter 6.7µM, ELG1 genotox inactive, NPC1 promoter act inactive, Rab9 promoter act inactive, p53 reactivator inactive and SMN2 splice up inactive.
Screening O=C(CCNC(=O)c1ccc([N+](=O)[O-])cc1)NCCC1=CCCCC1 returned FLuc counter inactive, ELG1 genotox inactive, NPC1 promoter act inactive, Rab9 promoter act inactive and p53 reactivator inactive.
Screening Cc1ccc(C)c(Nc2c(F)c(F)c(F)c(F)c2C(=O)O)c1 returned FLuc counter 15µM, ELG1 genotox inactive, NPC1 promoter act inactive, Rab9 promoter act inactive, p53 reactivator inactive and SMN2 splice up inactive.
For COc1ccc(NC(=O)COC(=O)c2ccc3ccccc3n2)cc1OC the results were ELG1 genotox inactive and p53 reactivator inactive.
CN(C)CCNC(=O)c1cc2c(s1)-c1ccccc1OC2 was read as FLuc counter 19µM, ELG1 genotox 23µM, NPC1 promoter act inactive, Rab9 promoter act inactive, p53 reactivator inconclusive and SMN2 splice up inactive.
For CC(C)(C)C1CCc2c(C(=O)NNC(=O)/C=C/C(=O)O)csc2C1 (configuration not stated) the results were FLuc counter 24µM, ELG1 genotox inactive, NPC1 promoter act inactive, Rab9 promoter act inactive, p53 reactivator inactive and SMN2 splice up inactive.
Screening CCCc1ccc(C2Sc3ccccc3NC3=C2C(=O)c2ccccc23)cc1 (configuration not stated) returned FLuc counter inactive and SMN2 splice up inactive.
`Cc1ccnc(NC(=O)COc2ccccc2[N+](=O)[O-])c1` gave FLuc counter 1.7µM, ELG1 genotox inconclusive, NPC1 promoter act 2.2µM, Rab9 promoter act inconclusive, p53 reactivator inactive and SMN2 splice up 5µM.
Oc1ccc(C2C[C@H]3CC[C@@H]2C3)cc1O (some centres not stated) was read as FLuc counter 12µM, ELG1 genotox inconclusive, NPC1 promoter act inactive, Rab9 promoter act inactive and p53 reactivator inactive.
CCOC(=O)c1cnc(NCc2ccccc2)nc1C was read as FLuc counter inconclusive, ELG1 genotox 15µM, NPC1 promoter act inactive, Rab9 promoter act inconclusive, p53 reactivator inconclusive and SMN2 splice up inactive.
`O=C(N/N=C/c1cccc(O)c1)N/N=C/c1cccc(O)c1` gave FLuc counter 5.36µM, ELG1 genotox inactive, NPC1 promoter act inactive, Rab9 promoter act inactive and p53 reactivator inconclusive.
Screening CCc1c2c(nc3cccc(C(C)C)c13)-c1cccc(=O)n1C2 returned SMN2 splice up inactive.
`CN(C(=O)C1CCC(=O)N(Cc2cccc(F)c2)C1)C1CCCCC1` (configuration not stated) gave FLuc counter 17µM, ELG1 genotox inconclusive, NPC1 promoter act 3.2µM, Rab9 promoter act 2.5µM and p53 reactivator inactive.
Cc1cc(CNC(=O)c2cccc(OC3CCN(S(=O)(=O)N(C)C)CC3)c2)on1 was read as FLuc counter 15.1µM, ELG1 genotox inactive, NPC1 promoter act 3.55µM, Rab9 promoter act inconclusive and p53 reactivator inactive.
`Cc1c(NC(=O)COC(=O)c2cc(-c3ccc(-c4ccccc4)cc3)nc3ccccc23)c(=O)n(-c2ccccc2)n1C` gave FLuc counter 0.85µM, ELG1 genotox inconclusive, NPC1 promoter act 0.63µM, Rab9 promoter act 2.5µM, p53 reactivator inconclusive and SMN2 splice up 0.63µM.
Screening c1cnc2nc(-c3ccc4c(c3)OCO4)cn2c1 returned FLuc counter 9.53µM, ELG1 genotox inconclusive, NPC1 promoter act inconclusive, Rab9 promoter act 2.51µM and p53 reactivator inactive.
For CN1CCN(C(=O)c2ccccc2-c2nc(-c3ccccc3)no2)CC1 the results were FLuc counter inconclusive, ELG1 genotox inactive, NPC1 promoter act inactive, Rab9 promoter act inactive, p53 reactivator inactive and SMN2 splice up inactive.
CC(C)NC(=S)N/N=C/c1ccc2c(c1)OCCO2 was read as FLuc counter 6.7µM, ELG1 genotox inactive, NPC1 promoter act inactive, Rab9 promoter act inconclusive, p53 reactivator inactive and SMN2 splice up inactive.
`Cc1ccc(NC(=O)CCc2c(C)nn(-c3ccc(N4CCOCC4)nn3)c2C)cc1C` gave FLuc counter inconclusive, ELG1 genotox inactive, NPC1 promoter act inactive, Rab9 promoter act inactive and p53 reactivator inconclusive.
COc1ccccc1OCc1nn[nH]n1 was read as FLuc counter inactive, ELG1 genotox inactive, NPC1 promoter act inactive, Rab9 promoter act inactive and p53 reactivator inactive.
Screening C/C=C/C(=O)OCC(=O)Nc1ccc(SC(F)F)cc1 returned FLuc counter 16.9µM, ELG1 genotox inactive, NPC1 promoter act inactive, Rab9 promoter act inactive, p53 reactivator inactive and SMN2 splice up inactive.
For CC1=C(C(=O)Nc2cc(C)ccc2C)C(c2cccs2)NC(=S)N1 (configuration not stated) the results were FLuc counter inactive, ELG1 genotox inactive, NPC1 promoter act inactive, Rab9 promoter act inactive, p53 reactivator inactive and SMN2 splice up inactive.
